# In article PMC7862700, “An all-to-all approach to the identification of sequence-specific readers for epigenetic DNA modifications on cytosine”:
# Assays:
# Assay in all cases: DAPPL (digital affinity profiling via proximity ligation, sequencing); 10 mM Tris-HCl pH 7.5, 50 mM NaCl, 1 mM DTT, 4% glycerol, room temperature, 30 min; GST-TFs on glutathione beads, 16-mer random dsDNA library, 0.1% formaldehyde crosslink after washing; high values mean tight binding
# FLI1 = molecular target: T1, FLI1 (Homo sapiens, UniProt Q01543 1-452); settings: protein: recombinant; tags: N-terminal GST; dsDNA, one strand shown
# T1 sequence: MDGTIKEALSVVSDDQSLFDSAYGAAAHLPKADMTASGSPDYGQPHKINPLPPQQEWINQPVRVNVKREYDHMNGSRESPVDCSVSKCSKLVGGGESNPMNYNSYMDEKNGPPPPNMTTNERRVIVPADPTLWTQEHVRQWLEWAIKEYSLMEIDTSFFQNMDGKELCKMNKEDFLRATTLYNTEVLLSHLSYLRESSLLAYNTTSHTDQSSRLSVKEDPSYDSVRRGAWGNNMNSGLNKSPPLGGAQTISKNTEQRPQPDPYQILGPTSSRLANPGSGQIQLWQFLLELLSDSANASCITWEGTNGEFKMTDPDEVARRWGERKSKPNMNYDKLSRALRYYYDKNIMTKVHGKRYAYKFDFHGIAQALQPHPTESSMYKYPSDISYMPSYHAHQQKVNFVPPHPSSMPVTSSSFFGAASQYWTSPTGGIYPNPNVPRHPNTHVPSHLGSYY
# Outline: (§1)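 Sequencing on an Illumina NextSeq500 followed washing, crosslinking with 0.1% formaldehyde, proximity ligation (BsaI/T4 ligase, 1 h, 37 °C) and PCR amplification of pools that had been incubated for 30 min at room temperature with 200 nmole of a random double-stranded 16-mer DNA library in Tris/NaCl/DTT/glycerol buffer. Each pool held DNA-barcoded human transcription factors, expressed in yeast as GST fusions and captured on glutathione beads, plus a tag-only sample. Binding signal is a hexamer's read frequency for a factor divided by its frequency in the tag-only sample.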
# ELK1 = molecular target: T2, ELK1 (Homo sapiens, UniProt P19419 1-428); settings: protein: recombinant; tags: N-terminal GST; dsDNA, one strand shown
# T2 sequence: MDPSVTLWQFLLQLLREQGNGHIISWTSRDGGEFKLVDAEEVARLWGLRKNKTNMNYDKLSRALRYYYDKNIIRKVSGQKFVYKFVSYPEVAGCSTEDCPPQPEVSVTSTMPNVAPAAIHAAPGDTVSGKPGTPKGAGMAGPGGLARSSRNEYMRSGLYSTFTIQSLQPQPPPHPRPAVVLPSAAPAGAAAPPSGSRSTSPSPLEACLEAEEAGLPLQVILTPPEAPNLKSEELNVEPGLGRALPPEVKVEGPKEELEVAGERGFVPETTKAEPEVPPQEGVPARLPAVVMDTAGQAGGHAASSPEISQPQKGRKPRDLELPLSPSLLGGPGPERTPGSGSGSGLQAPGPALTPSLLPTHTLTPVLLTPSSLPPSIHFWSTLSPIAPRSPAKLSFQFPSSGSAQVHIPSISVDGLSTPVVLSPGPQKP
# Outline: as §1
# GABPA = molecular target: T3, GABPA (Homo sapiens, UniProt Q06546 1-454); settings: protein: recombinant; tags: N-terminal GST; dsDNA, one strand shown
# T3 sequence: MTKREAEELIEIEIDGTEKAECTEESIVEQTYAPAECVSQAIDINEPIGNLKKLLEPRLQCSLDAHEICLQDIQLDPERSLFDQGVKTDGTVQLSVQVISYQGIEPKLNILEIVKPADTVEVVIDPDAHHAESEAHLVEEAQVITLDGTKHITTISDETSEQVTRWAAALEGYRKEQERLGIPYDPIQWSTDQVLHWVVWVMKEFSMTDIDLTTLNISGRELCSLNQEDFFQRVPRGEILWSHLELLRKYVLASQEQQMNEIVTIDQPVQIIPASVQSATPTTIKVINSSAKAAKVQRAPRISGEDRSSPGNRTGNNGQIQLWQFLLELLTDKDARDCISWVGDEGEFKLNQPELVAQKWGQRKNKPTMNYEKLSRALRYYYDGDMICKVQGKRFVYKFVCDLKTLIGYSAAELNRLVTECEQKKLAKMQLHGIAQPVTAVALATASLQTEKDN
# Outline: as §1
# ERG = molecular target: T4, ERG (Homo sapiens, UniProt P11308 1-479); settings: protein: recombinant; tags: N-terminal GST; dsDNA, one strand shown
# T4 sequence: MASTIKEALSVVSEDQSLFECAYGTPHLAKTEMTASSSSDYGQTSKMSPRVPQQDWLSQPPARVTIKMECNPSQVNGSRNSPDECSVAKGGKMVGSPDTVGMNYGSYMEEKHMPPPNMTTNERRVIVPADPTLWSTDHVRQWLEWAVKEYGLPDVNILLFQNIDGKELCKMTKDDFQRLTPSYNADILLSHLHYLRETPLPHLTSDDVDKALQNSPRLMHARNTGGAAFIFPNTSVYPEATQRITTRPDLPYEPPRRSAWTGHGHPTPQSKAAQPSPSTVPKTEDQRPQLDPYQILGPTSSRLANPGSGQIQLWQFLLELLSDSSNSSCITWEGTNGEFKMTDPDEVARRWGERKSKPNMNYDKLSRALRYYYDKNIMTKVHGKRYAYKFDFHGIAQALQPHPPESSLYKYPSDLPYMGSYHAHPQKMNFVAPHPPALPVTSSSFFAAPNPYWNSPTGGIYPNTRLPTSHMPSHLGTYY
# Outline: as §1
# ELF1 = ELF1 (Homo sapiens, UniProt P32519 1-619); settings: protein: recombinant; tags: N-terminal GST; dsDNA, one strand shown
# Outline: as §1
# EHF = molecular target: T5, EHF (Homo sapiens, UniProt Q9NZC4 1-300); settings: protein: recombinant; tags: N-terminal GST; dsDNA, one strand shown
# T5 sequence: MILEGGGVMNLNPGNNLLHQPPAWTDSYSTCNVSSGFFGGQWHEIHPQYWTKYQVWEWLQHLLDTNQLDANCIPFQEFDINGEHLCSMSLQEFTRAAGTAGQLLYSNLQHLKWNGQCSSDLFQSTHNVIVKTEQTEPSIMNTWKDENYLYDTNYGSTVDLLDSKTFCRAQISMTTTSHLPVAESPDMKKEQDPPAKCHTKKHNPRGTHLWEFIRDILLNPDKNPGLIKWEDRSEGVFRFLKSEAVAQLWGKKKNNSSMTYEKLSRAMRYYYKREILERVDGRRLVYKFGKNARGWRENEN
# Outline: as §1
# SPI1 = SPI1 (Homo sapiens, UniProt P17947 1-270); settings: protein: recombinant; tags: N-terminal GST; dsDNA, one strand shown
# Outline: as §1
# SPIB = SPIB (Homo sapiens, UniProt Q01892 1-262); settings: protein: recombinant; tags: N-terminal GST; dsDNA, one strand shown
# Outline: as §1
# ELK3 = molecular target: T6, ELK3 (Homo sapiens, UniProt P41970 1-407); settings: protein: recombinant; tags: N-terminal GST; dsDNA, one strand shown
# T6 sequence: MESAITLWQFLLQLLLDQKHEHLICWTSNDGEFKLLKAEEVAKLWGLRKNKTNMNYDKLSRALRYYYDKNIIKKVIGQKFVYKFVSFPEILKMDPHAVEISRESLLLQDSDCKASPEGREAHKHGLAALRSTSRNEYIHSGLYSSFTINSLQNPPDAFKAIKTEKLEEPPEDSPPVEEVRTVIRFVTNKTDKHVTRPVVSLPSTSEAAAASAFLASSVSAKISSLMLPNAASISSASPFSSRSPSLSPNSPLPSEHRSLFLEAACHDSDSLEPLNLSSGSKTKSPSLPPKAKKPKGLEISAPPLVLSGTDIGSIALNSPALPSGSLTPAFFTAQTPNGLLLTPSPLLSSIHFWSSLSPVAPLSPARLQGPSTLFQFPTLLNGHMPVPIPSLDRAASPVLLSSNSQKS
# Outline: as §1
# FEV = molecular target: T7, FEV (Homo sapiens, UniProt Q99581 1-238); settings: protein: recombinant; tags: N-terminal GST; dsDNA, one strand shown
# T7 sequence: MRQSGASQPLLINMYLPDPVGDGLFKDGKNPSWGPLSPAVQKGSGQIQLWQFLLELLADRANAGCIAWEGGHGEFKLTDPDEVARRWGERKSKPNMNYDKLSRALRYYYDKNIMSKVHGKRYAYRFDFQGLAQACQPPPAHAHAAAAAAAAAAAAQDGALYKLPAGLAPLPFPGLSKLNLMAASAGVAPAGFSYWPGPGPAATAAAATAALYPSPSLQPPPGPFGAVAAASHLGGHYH
# Outline: as §1
# ETV5 = ETV5 (Homo sapiens, UniProt P41161 1-510); settings: protein: recombinant; tags: N-terminal GST; dsDNA, one strand shown
# Outline: as §1
# HSF1 = HSF1 (Homo sapiens, UniProt Q00613 1-529); settings: protein: recombinant; tags: N-terminal GST; chain copies: 3; dsDNA, one strand shown
# Outline: as §1
# SPIC = molecular target: T8, SPIC (Homo sapiens, UniProt Q8N5J4 1-248); settings: protein: recombinant; tags: N-terminal GST; dsDNA, one strand shown
# T8 sequence: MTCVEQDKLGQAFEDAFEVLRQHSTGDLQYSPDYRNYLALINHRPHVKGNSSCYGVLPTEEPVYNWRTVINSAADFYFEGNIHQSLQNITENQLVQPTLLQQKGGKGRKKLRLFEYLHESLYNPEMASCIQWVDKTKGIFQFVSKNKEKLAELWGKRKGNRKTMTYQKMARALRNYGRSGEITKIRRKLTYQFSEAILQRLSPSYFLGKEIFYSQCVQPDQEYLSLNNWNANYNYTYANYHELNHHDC
# Outline: as §1
# ELF4 = ELF4 (Homo sapiens, UniProt Q99607 1-663); settings: protein: recombinant; tags: N-terminal GST; dsDNA, one strand shown
# Outline: as §1
# ELK4 = molecular target: T9, ELK4 (Homo sapiens, UniProt P28324-2 1-405); settings: protein: recombinant; tags: N-terminal GST; dsDNA, one strand shown
# T9 sequence: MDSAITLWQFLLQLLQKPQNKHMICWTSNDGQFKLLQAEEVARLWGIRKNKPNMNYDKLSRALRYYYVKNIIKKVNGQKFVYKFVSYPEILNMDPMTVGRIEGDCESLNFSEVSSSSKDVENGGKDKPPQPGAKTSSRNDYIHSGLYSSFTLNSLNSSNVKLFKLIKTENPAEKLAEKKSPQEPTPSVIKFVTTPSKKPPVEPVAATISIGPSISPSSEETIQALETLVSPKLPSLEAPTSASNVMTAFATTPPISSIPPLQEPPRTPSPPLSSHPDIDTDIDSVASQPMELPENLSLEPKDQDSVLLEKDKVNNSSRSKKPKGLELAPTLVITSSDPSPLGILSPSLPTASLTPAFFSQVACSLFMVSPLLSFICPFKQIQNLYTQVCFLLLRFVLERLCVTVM
# Outline: as §1
# ETV2 = molecular target: T10, ETV2 (Homo sapiens, UniProt O00321 1-342); settings: protein: recombinant; tags: N-terminal GST; dsDNA, one strand shown
# T10 sequence: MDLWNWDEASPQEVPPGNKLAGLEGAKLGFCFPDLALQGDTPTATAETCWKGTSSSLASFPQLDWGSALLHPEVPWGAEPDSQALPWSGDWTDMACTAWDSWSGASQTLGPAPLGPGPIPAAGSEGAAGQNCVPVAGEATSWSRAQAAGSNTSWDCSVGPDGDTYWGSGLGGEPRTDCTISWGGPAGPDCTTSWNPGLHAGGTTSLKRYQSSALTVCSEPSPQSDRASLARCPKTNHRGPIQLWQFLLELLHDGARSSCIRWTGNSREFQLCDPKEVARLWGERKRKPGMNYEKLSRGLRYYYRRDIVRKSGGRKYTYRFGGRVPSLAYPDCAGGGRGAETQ
# Outline: as §1
# ELF3 = molecular target: T11, ELF3 (Homo sapiens, UniProt P78545 1-371); settings: protein: recombinant; tags: N-terminal GST; dsDNA, one strand shown
# T11 sequence: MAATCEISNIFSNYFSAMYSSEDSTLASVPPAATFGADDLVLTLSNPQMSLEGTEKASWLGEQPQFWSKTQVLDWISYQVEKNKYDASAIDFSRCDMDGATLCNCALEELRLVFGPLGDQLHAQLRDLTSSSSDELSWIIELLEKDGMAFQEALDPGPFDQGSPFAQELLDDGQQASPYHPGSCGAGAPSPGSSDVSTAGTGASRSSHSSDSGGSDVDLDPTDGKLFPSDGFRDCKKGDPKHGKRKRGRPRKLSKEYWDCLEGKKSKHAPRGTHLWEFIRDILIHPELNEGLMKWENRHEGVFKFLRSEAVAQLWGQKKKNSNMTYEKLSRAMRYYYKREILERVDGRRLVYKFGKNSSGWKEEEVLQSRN
# Outline: as §1
# CRX = CRX (Homo sapiens, UniProt O43186 1-299); settings: protein: recombinant; tags: N-terminal GST; dsDNA, one strand shown
# Outline: as §1
# ETV1 = ETV1 (Homo sapiens, UniProt P50549 1-477); settings: protein: recombinant; tags: N-terminal GST; dsDNA, one strand shown
# Outline: as §1
# Chain of ELF1 (P32519 whole entry): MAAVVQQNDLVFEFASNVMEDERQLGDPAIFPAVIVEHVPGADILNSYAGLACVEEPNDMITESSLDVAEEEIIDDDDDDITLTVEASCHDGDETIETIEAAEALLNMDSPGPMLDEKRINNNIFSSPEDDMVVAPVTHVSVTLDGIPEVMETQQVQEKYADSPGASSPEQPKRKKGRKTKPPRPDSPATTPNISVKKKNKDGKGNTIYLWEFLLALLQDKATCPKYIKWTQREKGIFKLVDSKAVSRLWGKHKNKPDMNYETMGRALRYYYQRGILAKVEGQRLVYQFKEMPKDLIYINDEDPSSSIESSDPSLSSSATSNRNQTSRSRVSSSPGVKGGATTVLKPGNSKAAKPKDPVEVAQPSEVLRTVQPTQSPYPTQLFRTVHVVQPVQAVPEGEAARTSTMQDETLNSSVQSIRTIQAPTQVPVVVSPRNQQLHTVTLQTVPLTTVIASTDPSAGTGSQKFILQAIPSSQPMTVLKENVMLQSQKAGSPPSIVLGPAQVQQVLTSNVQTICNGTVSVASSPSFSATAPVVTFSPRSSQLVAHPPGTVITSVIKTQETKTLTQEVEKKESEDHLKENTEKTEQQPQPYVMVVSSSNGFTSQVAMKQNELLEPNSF
# Chain of CRX (O43186 whole entry): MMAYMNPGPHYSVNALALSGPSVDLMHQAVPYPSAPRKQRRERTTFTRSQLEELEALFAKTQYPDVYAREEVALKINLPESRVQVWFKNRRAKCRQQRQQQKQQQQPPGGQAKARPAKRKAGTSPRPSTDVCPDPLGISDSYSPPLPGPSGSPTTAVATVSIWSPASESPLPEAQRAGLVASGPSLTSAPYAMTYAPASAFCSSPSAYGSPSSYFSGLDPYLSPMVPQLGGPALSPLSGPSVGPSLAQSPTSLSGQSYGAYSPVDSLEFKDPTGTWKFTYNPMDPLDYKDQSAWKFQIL
# Chain of ETV5 (P41161 whole entry): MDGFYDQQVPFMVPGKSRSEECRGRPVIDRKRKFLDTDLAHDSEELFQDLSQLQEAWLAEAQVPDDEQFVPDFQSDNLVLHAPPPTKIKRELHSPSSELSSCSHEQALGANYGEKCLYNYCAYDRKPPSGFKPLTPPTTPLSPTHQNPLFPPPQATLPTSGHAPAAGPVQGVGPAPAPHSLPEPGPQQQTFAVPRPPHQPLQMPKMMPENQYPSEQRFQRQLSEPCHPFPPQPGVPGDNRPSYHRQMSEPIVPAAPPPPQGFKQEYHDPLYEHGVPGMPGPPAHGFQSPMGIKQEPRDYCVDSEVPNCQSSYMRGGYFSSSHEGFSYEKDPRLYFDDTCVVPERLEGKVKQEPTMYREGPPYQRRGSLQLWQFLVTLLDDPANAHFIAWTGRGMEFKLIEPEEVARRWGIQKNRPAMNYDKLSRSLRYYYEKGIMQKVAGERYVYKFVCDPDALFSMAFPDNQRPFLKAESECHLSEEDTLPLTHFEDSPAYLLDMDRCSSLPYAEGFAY
# Chain of ETV1 (P50549 whole entry): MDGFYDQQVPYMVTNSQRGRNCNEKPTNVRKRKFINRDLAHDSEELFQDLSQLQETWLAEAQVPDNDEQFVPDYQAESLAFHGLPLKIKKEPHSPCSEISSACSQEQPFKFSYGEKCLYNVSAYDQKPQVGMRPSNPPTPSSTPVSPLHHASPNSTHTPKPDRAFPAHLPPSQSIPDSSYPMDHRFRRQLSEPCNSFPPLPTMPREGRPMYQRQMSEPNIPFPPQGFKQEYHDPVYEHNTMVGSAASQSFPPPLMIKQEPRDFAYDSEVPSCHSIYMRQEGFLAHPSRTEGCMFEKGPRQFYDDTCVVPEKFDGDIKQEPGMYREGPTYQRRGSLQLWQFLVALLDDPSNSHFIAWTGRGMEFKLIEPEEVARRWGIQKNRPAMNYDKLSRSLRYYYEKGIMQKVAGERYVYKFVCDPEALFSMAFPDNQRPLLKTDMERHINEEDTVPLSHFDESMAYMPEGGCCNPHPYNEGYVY
# Chain of ELF4 (Q99607 whole entry): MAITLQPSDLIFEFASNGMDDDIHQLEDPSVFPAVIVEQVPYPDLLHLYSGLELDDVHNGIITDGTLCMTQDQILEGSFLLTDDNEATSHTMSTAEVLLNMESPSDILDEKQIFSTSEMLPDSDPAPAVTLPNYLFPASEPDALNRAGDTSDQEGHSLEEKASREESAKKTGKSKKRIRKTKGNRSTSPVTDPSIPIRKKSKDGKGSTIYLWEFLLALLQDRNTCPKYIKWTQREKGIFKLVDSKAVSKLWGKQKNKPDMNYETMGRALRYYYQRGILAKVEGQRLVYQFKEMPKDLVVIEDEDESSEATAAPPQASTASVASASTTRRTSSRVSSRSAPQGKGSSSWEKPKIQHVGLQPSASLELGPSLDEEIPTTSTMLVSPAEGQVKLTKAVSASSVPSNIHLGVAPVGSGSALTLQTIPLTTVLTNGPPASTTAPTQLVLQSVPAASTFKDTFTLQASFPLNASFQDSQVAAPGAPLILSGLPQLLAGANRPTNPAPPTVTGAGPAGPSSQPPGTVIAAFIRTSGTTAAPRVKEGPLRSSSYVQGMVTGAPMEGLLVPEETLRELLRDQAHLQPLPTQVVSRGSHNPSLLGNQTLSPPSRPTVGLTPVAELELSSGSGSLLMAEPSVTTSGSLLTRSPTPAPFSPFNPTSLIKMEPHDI
# Chain of SPIB (Q01892 whole entry): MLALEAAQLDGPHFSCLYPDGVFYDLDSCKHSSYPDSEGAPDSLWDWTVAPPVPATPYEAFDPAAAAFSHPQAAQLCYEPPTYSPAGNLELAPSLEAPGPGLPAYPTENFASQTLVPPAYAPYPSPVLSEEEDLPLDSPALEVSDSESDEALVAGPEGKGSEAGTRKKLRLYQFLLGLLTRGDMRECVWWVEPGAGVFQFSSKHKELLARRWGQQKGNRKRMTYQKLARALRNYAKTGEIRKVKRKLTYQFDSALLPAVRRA
# Chain of HSF1 (Q00613 whole entry): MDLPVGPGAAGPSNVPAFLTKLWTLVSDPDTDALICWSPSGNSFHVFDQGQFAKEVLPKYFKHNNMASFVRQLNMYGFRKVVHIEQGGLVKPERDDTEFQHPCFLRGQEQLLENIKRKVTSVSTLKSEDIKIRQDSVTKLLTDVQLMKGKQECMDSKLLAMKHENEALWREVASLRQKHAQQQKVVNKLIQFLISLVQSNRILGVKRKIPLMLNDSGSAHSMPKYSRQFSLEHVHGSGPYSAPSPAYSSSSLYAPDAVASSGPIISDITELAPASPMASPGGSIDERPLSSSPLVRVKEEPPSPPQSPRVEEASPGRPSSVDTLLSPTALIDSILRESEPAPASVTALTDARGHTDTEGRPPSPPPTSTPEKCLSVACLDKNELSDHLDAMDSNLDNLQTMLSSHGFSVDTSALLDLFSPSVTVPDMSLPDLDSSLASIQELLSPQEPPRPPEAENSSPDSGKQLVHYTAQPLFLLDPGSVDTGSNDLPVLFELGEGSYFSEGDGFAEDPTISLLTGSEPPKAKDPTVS
sequence,measurement,setting,value
GCCTTG,binding signal,FLI1,"1.34 fold enrichment (6-mer frequency, TF over GST control)"
same,binding signal,ELK1,"1.27 fold enrichment (6-mer frequency, TF over GST control)"
same,binding signal,GABPA,"1.33 fold enrichment (6-mer frequency, TF over GST control)"
same,binding signal,ERG,"1.26 fold enrichment (6-mer frequency, TF over GST control)"
same,binding signal,ELF1,"1.29 fold enrichment (6-mer frequency, TF over GST control)"
same,binding signal,EHF,"1.24 fold enrichment (6-mer frequency, TF over GST control)"
same,binding signal,SPI1,"1.25 fold enrichment (6-mer frequency, TF over GST control)"
same,binding signal,SPIB,"1.23 fold enrichment (6-mer frequency, TF over GST control)"
same,binding signal,ELK3,"1.18 fold enrichment (6-mer frequency, TF over GST control)"
same,binding signal,FEV,"1.13 fold enrichment (6-mer frequency, TF over GST control)"
same,binding signal,ETV5,"1.34 fold enrichment (6-mer frequency, TF over GST control)"
same,binding signal,HSF1,"1.06 fold enrichment (6-mer frequency, TF over GST control)"
same,binding signal,SPIC,"1.31 fold enrichment (6-mer frequency, TF over GST control)"
same,binding signal,ELF4,"1.21 fold enrichment (6-mer frequency, TF over GST control)"
same,binding signal,ELK4,"1.17 fold enrichment (6-mer frequency, TF over GST control)"
same,binding signal,ETV2,"1.09 fold enrichment (6-mer frequency, TF over GST control)"
same,binding signal,ELF3,"1.23 fold enrichment (6-mer frequency, TF over GST control)"
same,binding signal,CRX,"1.05 fold enrichment (6-mer frequency, TF over GST control)"
same,binding signal,ETV1,"1.18 fold enrichment (6-mer frequency, TF over GST control)"
